The supplement of paper PMC6411743
± gives the standard deviation of the averaged measurements. The full data set covers some 5,400 targets. This sample favours those with the largest changes.

Compound: Nc1nc2c(ncn2[C@@H]2O[C@H](COP(=O)(O)OP(=O)(O)OP(=O)(O)O)[C@@H](O)[C@H]2O)c(=O)[nH]1 [guanosine triphosphate]
Test: NP40-soluble protein abundance relative to vehicle (solubility fold change) (ratio); higher = more soluble protein in presence of GTP
Method: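 Solubility proteome profiling in Jurkat crude lysate. Lysate was treated with Mg-GTP (0.1-10 mM) for 10 min at room temperature and 3 min at 37 °C, then solubilised with 0.8% NP40 and benzonase, followed by ultracentrifugation. Proteins were quantified by TMT10 LC-MS/MS; the value is the NP40-soluble abundance relative to the NP40-processed vehicle, from 3 independent experiments.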

Sequence of UniProt P17480 (P17480 whole entry, one chain of several): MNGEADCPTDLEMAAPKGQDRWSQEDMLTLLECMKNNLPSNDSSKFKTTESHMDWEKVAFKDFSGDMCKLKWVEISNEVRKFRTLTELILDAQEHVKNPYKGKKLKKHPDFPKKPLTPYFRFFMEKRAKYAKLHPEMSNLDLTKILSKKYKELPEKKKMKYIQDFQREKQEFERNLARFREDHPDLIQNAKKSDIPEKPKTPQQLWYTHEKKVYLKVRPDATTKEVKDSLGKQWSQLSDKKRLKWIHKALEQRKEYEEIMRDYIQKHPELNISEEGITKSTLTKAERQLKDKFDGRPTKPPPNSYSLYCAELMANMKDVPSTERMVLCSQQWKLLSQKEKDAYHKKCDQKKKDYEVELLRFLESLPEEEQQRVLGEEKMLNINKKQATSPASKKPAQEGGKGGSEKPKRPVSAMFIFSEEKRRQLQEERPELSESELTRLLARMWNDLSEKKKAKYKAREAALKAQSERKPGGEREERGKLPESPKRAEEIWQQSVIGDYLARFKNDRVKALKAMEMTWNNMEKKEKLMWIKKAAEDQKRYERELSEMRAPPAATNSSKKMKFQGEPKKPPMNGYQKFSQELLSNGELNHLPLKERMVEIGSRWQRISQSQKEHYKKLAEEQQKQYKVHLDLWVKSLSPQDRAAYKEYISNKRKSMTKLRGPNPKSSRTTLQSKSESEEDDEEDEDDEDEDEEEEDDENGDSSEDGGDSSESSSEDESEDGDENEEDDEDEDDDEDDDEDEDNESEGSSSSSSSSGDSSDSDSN
Sequence of UniProt Q9NQ29 (Q9NQ29 whole entry, one chain of several): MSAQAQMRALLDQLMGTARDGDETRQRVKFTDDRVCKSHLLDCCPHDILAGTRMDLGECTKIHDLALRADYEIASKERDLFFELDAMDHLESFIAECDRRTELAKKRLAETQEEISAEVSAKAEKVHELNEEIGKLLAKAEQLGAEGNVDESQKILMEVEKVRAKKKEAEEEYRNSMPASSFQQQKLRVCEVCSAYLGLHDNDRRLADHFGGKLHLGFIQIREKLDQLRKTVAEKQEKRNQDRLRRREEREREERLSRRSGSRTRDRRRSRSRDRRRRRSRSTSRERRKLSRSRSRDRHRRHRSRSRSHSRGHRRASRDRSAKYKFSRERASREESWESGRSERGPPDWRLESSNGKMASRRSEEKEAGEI
Sequence of UniProt P52747 (P52747 whole entry, one chain of several): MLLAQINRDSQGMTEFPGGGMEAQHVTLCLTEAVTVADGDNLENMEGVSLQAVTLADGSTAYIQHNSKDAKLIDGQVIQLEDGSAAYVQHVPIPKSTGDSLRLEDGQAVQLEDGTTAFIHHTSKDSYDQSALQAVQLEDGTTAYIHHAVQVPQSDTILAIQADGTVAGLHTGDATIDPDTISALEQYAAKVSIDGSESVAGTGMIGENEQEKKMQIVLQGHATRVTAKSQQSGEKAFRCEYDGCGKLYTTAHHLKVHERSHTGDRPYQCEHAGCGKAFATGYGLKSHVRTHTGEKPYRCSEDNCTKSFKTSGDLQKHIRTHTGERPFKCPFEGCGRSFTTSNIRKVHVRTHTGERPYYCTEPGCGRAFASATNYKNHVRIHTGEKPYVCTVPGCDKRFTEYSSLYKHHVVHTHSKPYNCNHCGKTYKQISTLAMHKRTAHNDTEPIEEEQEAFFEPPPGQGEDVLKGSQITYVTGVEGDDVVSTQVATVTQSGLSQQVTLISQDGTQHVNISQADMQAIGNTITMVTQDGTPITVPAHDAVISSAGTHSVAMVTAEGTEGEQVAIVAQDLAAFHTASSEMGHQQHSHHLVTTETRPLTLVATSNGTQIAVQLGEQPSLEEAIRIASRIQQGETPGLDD
Sequence of UniProt P22102 (P22102 whole entry, one chain of several): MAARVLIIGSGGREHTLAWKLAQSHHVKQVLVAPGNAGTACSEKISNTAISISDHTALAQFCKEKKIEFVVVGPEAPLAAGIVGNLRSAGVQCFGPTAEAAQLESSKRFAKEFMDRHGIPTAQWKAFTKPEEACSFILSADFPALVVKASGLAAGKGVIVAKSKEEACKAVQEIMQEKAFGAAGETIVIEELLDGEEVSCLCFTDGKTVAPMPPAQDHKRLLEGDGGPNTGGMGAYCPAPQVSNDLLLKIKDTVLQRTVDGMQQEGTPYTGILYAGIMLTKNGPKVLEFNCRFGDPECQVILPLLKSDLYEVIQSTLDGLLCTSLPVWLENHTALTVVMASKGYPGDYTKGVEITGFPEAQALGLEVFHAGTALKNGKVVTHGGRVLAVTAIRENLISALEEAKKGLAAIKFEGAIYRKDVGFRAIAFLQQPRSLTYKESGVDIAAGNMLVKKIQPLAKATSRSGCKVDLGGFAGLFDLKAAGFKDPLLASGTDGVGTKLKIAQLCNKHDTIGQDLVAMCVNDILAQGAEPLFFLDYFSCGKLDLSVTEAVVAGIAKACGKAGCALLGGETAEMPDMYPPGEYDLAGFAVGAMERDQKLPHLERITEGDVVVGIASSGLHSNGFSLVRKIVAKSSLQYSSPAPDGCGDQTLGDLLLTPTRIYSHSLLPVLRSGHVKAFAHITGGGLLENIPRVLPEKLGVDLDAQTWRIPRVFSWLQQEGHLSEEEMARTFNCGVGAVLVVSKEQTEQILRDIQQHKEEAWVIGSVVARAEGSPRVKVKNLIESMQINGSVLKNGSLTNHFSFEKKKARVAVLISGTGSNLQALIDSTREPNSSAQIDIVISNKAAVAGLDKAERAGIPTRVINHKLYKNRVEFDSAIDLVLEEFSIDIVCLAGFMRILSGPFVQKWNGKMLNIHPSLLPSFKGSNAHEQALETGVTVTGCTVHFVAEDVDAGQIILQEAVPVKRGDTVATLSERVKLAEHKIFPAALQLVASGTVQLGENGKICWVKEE
Sequence of UniProt Q8WYH8 (Q8WYH8 whole entry, one chain of several): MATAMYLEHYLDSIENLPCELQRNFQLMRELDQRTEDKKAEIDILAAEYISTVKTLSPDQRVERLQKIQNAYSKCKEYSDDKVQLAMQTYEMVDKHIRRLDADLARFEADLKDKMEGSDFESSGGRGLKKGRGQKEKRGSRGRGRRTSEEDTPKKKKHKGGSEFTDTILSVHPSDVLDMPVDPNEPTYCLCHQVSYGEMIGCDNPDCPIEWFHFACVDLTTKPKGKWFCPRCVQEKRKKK

Target	NP40-soluble protein abundance (concentration: 0.1mM)	NP40-soluble protein abundance (concentration: 0.5mM)	NP40-soluble protein abundance (concentration: 1mM)	NP40-soluble protein abundance (concentration: 2mM)	NP40-soluble protein abundance (concentration: 4mM)	NP40-soluble protein abundance (concentration: 6mM)	NP40-soluble protein abundance (concentration: 8mM)	NP40-soluble protein abundance (concentration: 10mM)
E9PEN0|Q8WYH8|Q8WYH8-2 (UniProt Q8WYH8)	1.1 ± 0.098	1.07 ± 0.16	1.26 ± 0.41	1.19 ± 0.26	1.33 ± 0.3	1.5 ± 0.35	1.48 ± 0.39	2 ± 0.59
E7EN86|P52747|P52747-2|P52747-3 (UniProt P52747)	1.06 ± 0.038	1.03 ± 0.024	0.988 ± 0.058	0.94 ± 0.013	0.988 ± 0.076	0.939 ± 0.055	1.03 ± 0.013	1.02 ± 0.045
E9PKP7|E9PLT2|P17480|P17480-2 (UniProt P17480)	1.02 ± 0.025	1 ± 0.036	1.08 ± 0.025	1.2 ± 0.079	1.31 ± 0.074	1.45 ± 0.066	1.5 ± 0.053	1.87 ± 0.13
B8ZZ10|Q9NQ29|Q9NQ29-2|Q9NQ29-3 (UniProt Q9NQ29)	1.26 ± 0.045	1.75 ± 0.11	1.91 ± 0.18	1.95 ± 0.12	1.98 ± 0.12	2.09 ± 0.14	2.21 ± 0.28	2.22 ± 0.28
C9JKQ7|C9JTV6|C9JZG2|P22102 (UniProt P22102)	0.96 ± 0.015	0.985 ± 0.03	0.9188 ± 0.0076	0.909 ± 0.023	0.895 ± 0.026	0.894 ± 0.017	0.863 ± 0.039	0.863 ± 0.022
